The text below walks through data of PubChem BioAssay (NCI).

About 79,000 compounds went through this panel and 15% of them were active in at least one assay; those are over-represented in the sample as a whole. A number with no mark means an inactive call. Rule as the data show it: active = growth inhibition above about 70%; inactive = the rest.

The nature of the assay: NCI Yeast Anticancer Drug Screen. Data for the rad50 strain (AID 155).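 Also: 0% = growth of vehicle-only cultures of the same strain.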 As to conditions: S. cerevisiae rad50 strain growth inhibition; at 50.0 µM; hits give high values. The gist of the method: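 Growth of the mutant yeast was measured after compound exposure and referenced to vehicle-treated cultures.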
In the case of `CCP(=S)(CC)P(=S)(CC)CC`, the growth inhibition was -1.35%.

`Cc1cccc(C)c1NC(N)=S`: the growth inhibition is 3.85%.

For the molecule `Nc1ccc(C(=O)O)cc1[As](O)O`, the growth inhibition was -15.1%.

In the case of `FC(F)(F)c1cccc(NC2=NCCS2)c1`, the growth inhibition is -22.2%.

For the molecule `CC(C)C1C=Cc2ccccc21` (configuration not stated), the growth inhibition was 13.8%.

`CCOP(=O)(CC(N)=O)OCC`: the growth inhibition is -4.9%.

Turning to `O=c1[nH]cnc2c1ncn2-c1ccc(N(CCCl)CCCl)cc1`, the growth inhibition is 4.3%.

On to `CCN1C(=O)NC(=O)C(C)(N2CCCCC2)C1=O` (configuration not stated), for which the growth inhibition is 13.4%.

Turning to `C1CN1[PH+](N1CC1)N1CC1.[C-]#[O+].[C-]#[O+].[C-]#[O+].[C-]#[O+].[C-]#[O+].[W]`, the growth inhibition is -12.8%.

In the case of `O=C(NCC(O)CO)c1cc(N(CCCl)CCCl)c([N+](=O)[O-])cc1[N+](=O)[O-]` (configuration not stated), the growth inhibition was 3.8%.

With `CCCCCCNP(=O)(OCC)OCC`, the growth inhibition is -6%.

As for `CCC1(CCC(C)C)C(=O)NC(=O)N(c2ccccc2)C1=O` (configuration not stated), the growth inhibition was 1.2%.

Turning to `O=N[O-].O=N[O-].[NH2-].[NH2-].[NH2-].[NH2-].[Ni]`, the growth inhibition is 0.55%.

Turning to `Oc1cccc(/C=N\NC(=S)NC2CN3CCC2CC3)c1` (configuration not stated), the growth inhibition is 2.85%.

Regarding `CCN1/C(=C/C=C2\CCC(/C=C/c3sc4ccc(Cl)cc4[n+]3CC)=C2N(c2ccccc2)c2ccccc2)Sc2ccc(Cl)cc21`, the growth inhibition was 14.4%.

For the molecule `COC(=O)C(Cl)Cl`, the growth inhibition was 9.2%.

Regarding `CO[C@@]12[C@@H]3N[C@@H]3CN1C1=C(C(=O)C(NCCC#N)=C(C)C1=O)[C@@H]2COC(N)=O`, the growth inhibition is -15.8%.
